Source: PubChem BioAssay (National Center for Advancing Translational Sciences (NCATS))
Only some compounds are listed: those with a hit (about 19% of all), similar ones and a draw of the others.
TDP1 cell noCPT – qHTS for Inhibitors of human tyrosyl-DNA phosphodiesterase 1 (TDP1): qHTS in cells in absence of CPT | DT40 Tdp1-/- hTDP1 cells, no CPT, ATP luminescence, 48 h | Potency, µM (series often up to 46.2 µM), inactives show at the highest dose activity change, negative = growth inhibition, most hits filed as inhibitors | actives 15% (n = 420,000); further: nearly all actives have a fitted effect of over 55% in size
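Growth kinetics read by CellTiter-Glo luminescence after ≥48 hr at 37 °C. Cells: DT40 Tdp1-/- stably carrying human TDP1, 400 per well, compound exposure in the absence of CPT (DMSO vehicle).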
VP16 counter – VP16 counterscreen qHTS for inhibitors of ROR gamma transcriptional activity | Drosophila S2 Gal4-VP16 UAS-luciferase, luminescence, 20 h | Potency, µM (titrated, usually from 53.6 µM), inactives show at the top dose activity, negative = inhibition, hits mostly inhibitors | actives 3.5% (n = 310,000) | AID 2546, 2010;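 further: Gal4-VP16 expression switched on by copper sulfate through the metallothionein promoter; nearly all actives have a fitted effect of over 50% in size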
DT40 TDP1 CPT – qHTS for Inhibitors of human tyrosyl-DNA phosphodiesterase 1 (TDP1): qHTS in cells in presence of CPT; AID 686979, 2013; actives 12% (n = 420,000); Potency, µM (top dose mostly 46.2 µM), inactives show top-dose activity change, negative = growth inhibition, actives largely listed as inhibitors; chicken DT40 Tdp1-/-;hTDP1 cells + 20 nM CPT, ATP luminescence, 48 h; further: nearly all actives have a fitted effect of over 55% in size
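Chicken DT40 Tdp1-/- cells complemented with human TDP1, 400 cells/well, exposed to compounds plus 20 nM camptothecin for at least 48 h at 37 C; viability read as ATP content by CellTiter-Glo luminescence.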
TDP1 inh – qHTS Assay for Inhibitors of Tyrosyl-DNA Phosphodiesterase (TDP1) | Tyrosyl-DNA phosphodiesterase 1 (Homo sapiens), Q9NUW8 | recombinant TDP1, AlphaScreen DNA substrate cleavage | Potency, µM (titrated, usually from 130 µM), without a hit: top-dose activity change, negative = inhibition, usual class: inhibitors | actives 0.28% (n = 350,000) | AID 485290, 2010; further: nearly all actives have a fitted effect of over 40% in size
Target sequence (Q9NUW8 whole entry, looked up): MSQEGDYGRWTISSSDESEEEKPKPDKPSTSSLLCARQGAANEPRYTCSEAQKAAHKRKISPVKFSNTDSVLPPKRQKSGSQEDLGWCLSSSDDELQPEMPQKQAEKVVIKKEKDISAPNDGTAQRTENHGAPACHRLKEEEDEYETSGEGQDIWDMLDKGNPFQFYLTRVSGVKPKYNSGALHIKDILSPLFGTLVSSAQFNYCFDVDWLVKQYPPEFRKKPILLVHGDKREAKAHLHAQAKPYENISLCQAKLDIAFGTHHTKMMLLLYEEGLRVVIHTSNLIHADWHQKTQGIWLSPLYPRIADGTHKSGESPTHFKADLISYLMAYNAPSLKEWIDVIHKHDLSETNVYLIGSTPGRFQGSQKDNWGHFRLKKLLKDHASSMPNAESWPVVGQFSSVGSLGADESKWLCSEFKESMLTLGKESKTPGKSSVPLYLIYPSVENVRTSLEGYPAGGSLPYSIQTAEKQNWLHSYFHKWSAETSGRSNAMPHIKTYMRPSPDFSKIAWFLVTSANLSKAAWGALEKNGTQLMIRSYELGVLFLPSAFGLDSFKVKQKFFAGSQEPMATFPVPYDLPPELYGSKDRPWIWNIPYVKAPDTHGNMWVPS
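Tdp1 1 nM final; 15 min RT w/ cpd; substrate 15 nM, 5 min; beads 10 ug/ml, 10 min; AlphaScreen read. Neg ctrl: no enzyme.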
RORgamma inh – qHTS for inhibitors of ROR gamma transcriptional activity. Nuclear receptor ROR-gamma (Mus musculus), P51450. Drosophila S2 Gal4-RORgamma UAS-luciferase reporter, 20 h. Potency, µM (top dose mostly 53.6 µM), without a hit: at the highest dose activity change, negative = inhibition, usual class: inhibitors. actives 5.4% (n = 310,000). AID 2551, 2010; further: nearly all actives have a fitted effect of over 60% in size
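Stable Schneider cell line, Gal4 DNA-binding domain fused to ROR gamma, UAS-luciferase. Cmpd 1 hr RT → CuSO4 700 uM final → 20 hr RT → luciferase reagent 10 min → luminescence.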
Active calls of the source: *; [ ] = dose if it differs, or a comment. The call rests on the fitted dose curve; in most records, active means well fitted curve in the direction sought with a large enough effect; inconclusive means small, poorly fitted or top-dose-only effect, or another doubt; inactive means no such curve, though single readings can be large; an effect the other way counts as inactive or inconclusive. On the % scale 0 is the no-effect control and ±100 the full control effect; potency means the concentration at half of the fitted maximal effect.

For Cc1cc(OC(C)C(=O)NCCN2CCOCC2)c2c(C)cc(=O)oc2c1 (centres undefined) the results were TDP1 cell noCPT 20.8%, VP16 counter -7.7%, DT40 TDP1 CPT 6.2%, TDP1 inh 1.5% and RORgamma inh 0.3%.
Screening CC(C)(C)Nc1nc(NN)nc(NC(C)(C)C)n1 returned TDP1 cell noCPT inconclusive, VP16 counter 20µM*, DT40 TDP1 CPT inconclusive, TDP1 inh 7.1% and RORgamma inh 7.08µM*.
Screening CC(C)CC(c1nnnn1CC1CCCO1)N1CCN(C2CCCC2)CC1 (centres undefined) returned TDP1 cell noCPT -5.2%, VP16 counter 11.9%, DT40 TDP1 CPT -2.1%, TDP1 inh -2.1% and RORgamma inh -9.8%.
For Cc1ccc(CNC(=O)[C@H]2C[C@@H]2[C@H](NP(=O)(c2ccccc2)c2ccccc2)c2ccccc2)o1 the results were TDP1 cell noCPT 20.6µM*, VP16 counter 3.0%, DT40 TDP1 CPT inconclusive, TDP1 inh 6.6% and RORgamma inh inconclusive.
COc1cccc(CN(C)C(=O)CNC(=O)c2sc3ccccc3c2Cl)c1OC was read as TDP1 cell noCPT inconclusive, DT40 TDP1 CPT inconclusive and TDP1 inh -0.9%.
Screening O=c1[nH][nH]c(-c2ccccc2O)c1C(C[N+](=O)[O-])c1ccc(Br)cc1 (centres undefined) returned TDP1 cell noCPT 2.59µM*, VP16 counter inconclusive, DT40 TDP1 CPT 3.26µM*, TDP1 inh 10.5% and RORgamma inh inconclusive.
Cc1ccc(-n2nc(CO)c(C(=O)NCc3ccccn3)n2)cc1C was read as TDP1 cell noCPT inconclusive, DT40 TDP1 CPT -16.7% and TDP1 inh 4.7%.
Screening CCOC(=O)C1=C(CCc2ccccc2)NC(=O)NC1c1ccc(Br)cc1 (centres undefined) returned TDP1 cell noCPT inconclusive, VP16 counter 0.4%, DT40 TDP1 CPT inconclusive and RORgamma inh 14.8%.
O=C(O)C1CCCN1C(=O)Nc1ccc(F)cc1 (centres undefined) was read as TDP1 cell noCPT -8.5%, VP16 counter -1.0%, DT40 TDP1 CPT 0.6%, TDP1 inh 1.1% and RORgamma inh -6.5%.
For COc1ccc(CNC(=O)c2cnn(-c3ccc(C)cc3)c2-n2cccc2)cc1OC the results were TDP1 cell noCPT 16.4µM*, DT40 TDP1 CPT inconclusive and TDP1 inh 3.8%.
Screening COCCNC(=O)C1CCN(c2nc3ccccc3nc2C(F)(F)F)CC1 returned TDP1 cell noCPT -20.4%, DT40 TDP1 CPT inconclusive and TDP1 inh -2.6%.
CC1(C)CC(n2c(=S)[nH]c3ccccc3c2=O)CCO1 (centres undefined) was read as TDP1 cell noCPT inconclusive, VP16 counter 8.91µM*, DT40 TDP1 CPT -14.5%, TDP1 inh 3.1% and RORgamma inh 8.91µM*.
N#CC1=C(N)Oc2cc(N)ccc2C1c1cc(Br)cs1 (centres undefined) was read as TDP1 cell noCPT inconclusive, VP16 counter 3.4%, DT40 TDP1 CPT inconclusive and RORgamma inh 16.0%.
CN(C)c1nc(=S)nc(NCc2ccccc2)[nH]1 was read as TDP1 cell noCPT inconclusive, VP16 counter -7.0%[10 µM], DT40 TDP1 CPT inconclusive, TDP1 inh 5.3% and RORgamma inh 25.0%.
`COc1ccc2nc(NC(=O)C3CCCN(S(=O)(=O)c4cccc5nsnc45)C3)sc2c1` (centres undefined) gave TDP1 cell noCPT 16.4µM*, VP16 counter -0.6%[0.365 µM], DT40 TDP1 CPT inconclusive, TDP1 inh 7.9% and RORgamma inh 37.2%.
Screening O=c1ncccn1[C@@H]1O[C@H](CO)[C@@H](O)[C@H]1O returned VP16 counter -3.0%, TDP1 inh 8.2% and RORgamma inh -5.9%.
CC(=O)c1ccc(N2C(=O)N(CC(=O)c3ccc(F)cc3)c3ccccc3S2(=O)=O)cc1 was read as TDP1 cell noCPT inconclusive, DT40 TDP1 CPT -22.9% and TDP1 inh 0.5%.
`CC(=O)N1c2ccc(S(=O)(=O)NCC3CCC(C(=O)Nc4ccc(C)c(C)c4)CC3)cc2CC1C` (centres undefined) gave TDP1 cell noCPT 23.1µM*, DT40 TDP1 CPT 16.4µM* and TDP1 inh -5.1%.
Screening CC(C)C[C@@H](CSc1ccccc1)N1CCN(CC(C)C)CCC1=O returned TDP1 cell noCPT 14.1µM*, VP16 counter -4.2%, DT40 TDP1 CPT 29.1µM* and RORgamma inh -0.6%.
For CC(=Nc1ccccc1)Nc1ccccc1 the results were TDP1 cell noCPT -5.1%, VP16 counter 18.1%, DT40 TDP1 CPT -1.7%, TDP1 inh -3.1% and RORgamma inh -6.0%.
COc1ccccc1-c1noc(-c2ccc(NCc3ccco3)c([N+](=O)[O-])c2)n1 was read as TDP1 cell noCPT 11.6µM*, DT40 TDP1 CPT 11.6µM* and TDP1 inh 8.6%.
Screening CO/N=C/C=C1/N(C)c2ccccc2C1(C)C returned TDP1 cell noCPT -5.7%, VP16 counter -2.8%, DT40 TDP1 CPT inconclusive, TDP1 inh 5.4% and RORgamma inh -13.6%.
`CC1(C2CC2)NC(=O)N(CC(=O)Nc2ccc(SC(F)F)cc2)C1=O` (centres undefined) gave TDP1 cell noCPT inconclusive, DT40 TDP1 CPT -22.1% and TDP1 inh -0.2%.
N#CCCN(C(=O)COC(=O)Cc1ccc(Br)cc1)c1ccccc1 was read as TDP1 cell noCPT 3.7%, VP16 counter -6.9%, DT40 TDP1 CPT 0.9%, TDP1 inh 4.6% and RORgamma inh -11.6%.
COc1ccccc1NC(=O)CSc1nnc(C2CCCCC2)n1-c1ccccc1 was read as TDP1 cell noCPT 11.6µM*, VP16 counter 1.6%, DT40 TDP1 CPT 20.6µM* and RORgamma inh 13.2%.
`O=C(Cn1ncc2c1-c1ccccc1OC2)N1CCN(Cc2ccccc2)CC1` gave TDP1 cell noCPT inconclusive, VP16 counter -2.3%, DT40 TDP1 CPT inconclusive and RORgamma inh 19.1%.
Screening COc1ccc(S(=O)(=O)N(CC(=O)Nc2ccc(OC)cc2OC)c2ccc(Cl)cc2)cc1 returned TDP1 cell noCPT 25.9µM* and DT40 TDP1 CPT 23.1µM*.
For O=c1cc(N2CCCCC2)c(-c2ccccc2)nn1Cc1ccccc1Cl the results were TDP1 cell noCPT inconclusive, VP16 counter -1.9%, DT40 TDP1 CPT inconclusive, TDP1 inh 0.0% and RORgamma inh inconclusive.
`Cc1cc(NC(=O)c2ccc(C)s2)n(-c2nc3ccccc3[nH]2)n1` gave TDP1 cell noCPT 20.6µM*, VP16 counter -9.5%, DT40 TDP1 CPT inconclusive, TDP1 inh -5.3% and RORgamma inh 5.2%.
Screening CCOC(=O)C(C)n1cnc2c(nnn2-c2cccc(Cl)c2)c1=O (centres undefined) returned TDP1 cell noCPT -15.2%, VP16 counter 15.4%, DT40 TDP1 CPT -5.0%, TDP1 inh 4.9% and RORgamma inh 3.0%.
Screening COC(=O)CSc1nnc(-c2sc3ccccc3c2Cl)o1 returned TDP1 cell noCPT -2.6%, VP16 counter 20µM*, DT40 TDP1 CPT -2.9%, TDP1 inh -5.1% and RORgamma inh inconclusive.
For COc1ccc(NC(=O)Nc2nnc(-c3ccccc3F)s2)cc1 the results were TDP1 cell noCPT inconclusive, VP16 counter -1.4%, DT40 TDP1 CPT inconclusive, TDP1 inh -3.6% and RORgamma inh 3.6%.
